# Hit rate of the full screen: of about 52,000 compounds, about 1,700 (3.3%) were called active. Rule as the data show it: active = survival mostly below about 52% (no sharp cut-off); inactive = mostly above about 56%. What follows is part of a selection rich in actives, with near analogues and random picks from the rest.
# System: Wild type
# Test: S. aureus survival, RN4220 and DeltatarO strains – OD600, teichoic acid synthesis inhibitors, primary screen (AID 463173)
# Conditions: S. aureus RN4220 wild type/DeltatarO growth, OD600, 18 h, active compounds read low, screened at 18.75 µg/mL (by protocol)
row,Compound,survival
1,COCCNC(=O)C(=O)NCC(c1ccc2c(c1)OCO2)N1CCOCC1 (stereo not drawn),-3% (active)
2,CCc1ccc(NC(=O)Cn2c(=O)n(CCC(=O)NCCc3ccc(OC)c(OC)c3)c(=O)c3ccccc32)cc1,102% (inactive)
3,COC(=O)c1ccc(Cn2c(SCC(=O)Nc3ccc(F)cc3)nc3ccccc32)cc1,55% (inactive)
4,CN(c1ncnc2onc(-c3cccc(Cl)c3)c12)C1CCCCC1,-1% (active)
5,CC(=O)Nc1ccc(N=NN2CCCCC2)cc1,99% (inactive)
6,COc1nnc(-c2ccc(N3CCCCC3)c(NC(=O)c3ccc(Cl)cc3)c2)c2ccccc12,96% (inactive)
7,NC(=O)CSc1nc2ccc(NC(=O)COc3ccccc3)cc2s1,86% (inactive)
8,CCCC(=O)Nc1nnc(SCc2cc(=O)c3cc(C)ccc3[nH]2)s1,70% (inactive)
9,CCCCN(CCCNC(=O)CN1N=C(c2ccc(C)cc2)CCC1=O)c1ccccc1,101% (inactive)
10,CC1CCN(c2oc(-c3cccs3)nc2S(=O)(=O)c2ccc(Cl)cc2)CC1,-8% (active)
11,COc1ccc(N2CCN(C(=O)c3cc4c(=O)n(Cc5cccs5)ccc4nc3C)CC2)cc1,101% (inactive)
12,CCOC(=O)c1cnc2c(C)cc(C)cc2c1NCCN1CCOCC1,53% (inactive)
13,CCn1c2ccccc2c2cc(NC(=O)COc3cccc(C)c3)ccc21,34% (inactive)
14,COc1cccc(-c2nc(-c3ccc(-c4ccccc4)nc3OC)no2)c1,2% (active)
15,COc1ccc(CNC(=O)C(C)Sc2nc(-c3ccccc3)cc(C(F)(F)F)n2)cc1 (stereo not drawn),149% (inactive)
16,Cc1ccc(C(=O)c2oc3ccccc3c2NC(=O)c2nc(S(C)(=O)=O)ncc2Cl)cc1F,83% (inactive)
17,Cc1ccc(CNC(=O)c2cc3c(=O)oc4ccc(C)cc4c3s2)cc1,88% (inactive)
18,CCc1ccc(-n2nnc(-c3nsc(NC(=O)c4ccccc4Cl)n3)c2C)cc1,12% (active)
19,Cc1nc2c(C(=O)NCCc3ccc(Cl)cc3)cnn2c(C)c1Cc1ccc(F)cc1,73% (inactive)
20,CCN1CCN(c2cc3c(cc2F)c(=O)c(S(=O)(=O)c2cc(C)cc(C)c2)cn3CC)CC1,-3% (active)
21,O=c1cc(O)n(-c2ccccc2)c(=S)[nH]1,99% (inactive)
22,COc1cccc(C(=O)Nc2nc3nc(C)c(Cc4ccccc4)c(=O)n3[nH]2)c1,105% (inactive)

row,Compound,survival
1,O=C(Cn1c(=O)n(-c2ccc(F)cc2)c(=O)c2sc3ccccc3c21)NC1CCCCC1,91% (inactive)
2,Cc1ccc(CCNC(=O)c2cc3c(=O)n(C)c4ccccc4c3n2C)cc1,80% (inactive)
3,CC(C)CCOc1ccc(C(=O)Nc2sc3c(c2C#N)CCCCC3)cc1,135% (inactive)
4,CCCCNC(=O)c1cnc2c(-c3ccc(OCC)c(OCC)c3)c(C)nn2c1-c1ccccc1,80% (inactive)
5,COc1ccc(N2CCN(c3oc(/C=C/c4cccc(OC)c4)nc3C#N)CC2)cc1,83% (inactive)
6,Cc1ccc2nc(NCc3ccccc3Cl)c3nnnn3c2c1,94% (inactive)
7,CCOc1cc(CNc2ccc(C(=O)O)cc2)ccc1OCc1ccccc1,57% (inactive)
8,CCOC(=O)C1CCN(S(=O)(=O)c2cc(-c3onc(C)c3C)ccc2C)CC1,81% (inactive)
9,Cc1cccc(-n2c(SCC(=O)Nc3ccccc3C)nc3c(oc4ccccc43)c2=O)c1,86% (inactive)
10,CCc1cccc(-n2c(C)nc3c(cnn3-c3ccc(C)c(C)c3)c2=O)c1,2% (active)
11,CCOC(=O)c1cnc2ccc(OCC)cc2c1NCCN(C)C,103% (inactive)
12,COC(=O)c1c(NC(=O)c2ccccc2C(=O)O)sc2c1CCCC2,110% (inactive)
13,CCCCOc1ccc(C2(C(=O)O)CCCC2)cc1,105% (inactive)
14,Cc1cccc(C(=O)NCC(c2ccc3c(c2)OCO3)N2CCN(c3ccccc3F)CC2)c1 (stereo not drawn),70% (inactive)
15,CCOc1ccccc1NC(=O)Cn1c(=O)n(-c2ccccc2)c(=O)c2c1c1cc(C)ccc1n2C,84% (inactive)
16,CCOc1ccc(-n2c(C)nc3cc(C(=O)NCCC4=CCCCC4)ccc32)cc1,-6% (active)
17,Cc1ccccc1C(=O)Nc1cccc(C(=O)OCc2cc(=O)n3c(C)csc3n2)c1,76% (inactive)
18,Cc1ccc(-n2c(SCc3ccccc3F)nc3[nH]ncc3c2=O)cc1Cl,77% (inactive)
19,CC1CCN(S(=O)(=O)c2ccc3nc(NCc4ccccc4)ccc3c2)CC1,131% (inactive)
20,Cc1ccccc1Nc1c(-c2ccccc2)nc2cccc(C)n12,73% (inactive)
21,Cc1cc(NNC(=O)c2ccccc2)nc(NNC(=O)c2ccccc2)n1,103% (inactive)
22,COc1ccc(S(=O)(=O)NCCc2cn3ccsc3n2)cc1OC,-3% (active)

row,Compound,survival
1,Cc1nonc1C(=O)NCC(=O)O,91% (inactive)
2,Cc1nn(-c2ccccc2)c2sc(C(=O)Nc3cccc(Br)c3)cc12,36% (inactive)
3,Cc1ccc(CNc2cc(C)nc3nc(-c4ccc(C)cc4)nn23)cc1,66% (inactive)
4,Nc1nc(Nc2ccccc2F)sc1C(=O)c1ccc(Cl)cc1,-7% (active)
5,CCc1ccc(-n2c(=O)c3c(C)c(C(=O)N(C)C)sc3n(CC(=O)Nc3cc(Cl)ccc3C)c2=O)cc1,129% (inactive)
6,Cc1ccc(CNC(=O)CN2C(=O)COc3ccc(S(=O)(=O)Nc4ccccc4)cc32)cc1,-6% (active)
7,Cc1nn(-c2ccccc2)c(-n2cccc2)c1C(=O)NCc1ccccc1Cl,1% (active)
8,CCc1nnc(SCc2c(F)cccc2Cl)c2cc3sccc3n12,88% (inactive)
9,CSc1cccc(Nc2cc(C(=O)NC3CCCCC3)c3ccccc3n2)c1,142% (inactive)
10,Cc1ccc(C)c(NC(=O)CSc2nc3c([nH]c4ccccc43)c(=O)n2-c2ccc(F)cc2)c1,0% (active)
11,COc1ccc(-n2nc3c(N4CCC(C(=O)NC5CCCCC5)CC4)nnc(C)c3c2C)cc1,73% (inactive)
12,Cn1c(-c2ccc3c(c2)OCO3)cnc1NCc1cc(Cl)ccc1O,112% (inactive)
13,CC(C)(C)C(=O)N1CCCC(c2nc3c(nnn3Cc3ccc(C(C)(C)C)cc3)c(=O)[nH]2)C1 (stereo not drawn),50% (active)
14,COc1ccccc1NC(=O)c1c(C)cc(C)nc1SCC(=O)Nc1ccc(C)c(C)c1,81% (inactive)
15,COc1ccccc1NC(=O)C1=C(C)Nc2c(C(=O)Nc3cccc(C)c3)cnn2C1c1ccccc1Cl (stereo not drawn),-6% (active)
16,CCOC(=O)CSc1nc2cc3c(cc2c(=O)n1CCCCCC(=O)NCc1ccc(OC)cc1)OCO3,71% (inactive)
17,CSc1ccccc1-c1nnc(NC(=O)c2ccc3c(c2)OCCO3)o1,123% (inactive)
18,Cc1cccc(NC(=O)CN2C(=O)COc3ccc(S(=O)(=O)N4CCC(C)CC4)cc32)c1C,101% (inactive)
19,Cc1ccc(N2CC(NC(=O)/C=C\c3ccc4c(c3)OCO4)CC2=O)cc1C (stereo not drawn),130% (inactive)
20,CCCN(CCC)CCNC(=O)C1CCN(c2nc3ccc(CC)cc3s2)CC1,67% (inactive)
21,COc1cc2c(cc1NC(=O)C(C)Oc1ccc(Cl)cc1Cl)oc1ccccc12 (stereo not drawn),49% (inactive)
22,Cc1cccc(N2C(=O)C(CC(=O)Nc3cccc(F)c3)N(Cc3cccs3)C2=O)c1 (stereo not drawn),0% (active)

row,Compound,survival
1,CCOc1ccc(CNC(=O)c2[nH]c3ccccc3c2Sc2ccc(C)cc2)cc1,120% (inactive)
2,CCOC(=O)c1c(NC(=O)/C=C/c2ccc(OCC)cc2)sc2c1CCC2,139% (inactive)
3,CCc1ccc(NC(=O)N2CCN(C(=O)c3nsc4ccccc34)CC2)cc1,76% (inactive)
4,COc1ccc(N2CC(C(=O)NC3=NCCS3)CC2=O)cc1 (stereo not drawn),102% (inactive)
5,COc1ccc(-c2nc(CSCC(=O)NCCc3ccccc3)c(C)o2)cc1,95% (inactive)
6,c1ccc(Cn2nnnc2C(c2cccnc2)N2CCN(c3ccccc3)CC2)cc1 (stereo not drawn),113% (inactive)
7,CCn1cc(C(=O)Nc2ccccc2)c(=O)c2ccc(C)nc21,111% (inactive)
8,Cc1cc(C)nc(NS(=O)(=O)c2ccc(NC(=O)c3ccccc3O)cc2)n1,127% (inactive)
9,CCOC(=O)c1cccc(NC(=O)C(C)n2c(C)c3cnn(-c4ccccc4)c(=O)c3c2C)c1 (stereo not drawn),128% (inactive)
10,Cc1cccc(C)c1OCC(=O)N1CCC(c2nc3ccccc3o2)CC1,81% (inactive)
11,CCOC(=O)C1CCCN(C(=O)Cn2ncc3c4ccccc4n(Cc4ccccc4)c3c2=O)C1 (stereo not drawn),121% (inactive)
12,COc1cccc(CNC(=O)c2c(C)nn(-c3cccc(C)c3)c2-n2cccc2)c1,71% (inactive)
13,CCCCN(CC)CCNC(=O)c1cn(CCOC)c(=O)c2c1c1ccccc1n2C,89% (inactive)
14,Cc1ccc2oc(=O)n(Cc3ccccc3Cl)c2c1,-2% (active)
15,COc1cccc(C2=CC(c3cc(Br)ccc3F)n3nnnc3N2)c1 (stereo not drawn),-4% (active)
16,Cc1ccc(-n2ncc(C(=O)N3CCN(c4cccc(C)c4C)CC3)c2C2CCNCC2)c(C)c1,84% (inactive)
17,CCCc1nc2sc3c(N4CCCCC4)ncnc3c2c2c1CCCC2,13% (active)
18,O=C(O)CC1=C(c2cccs2)CCC1=O,105% (inactive)
19,Nc1nn(-c2ccccc2)nc1C(=O)OCc1ccccc1,85% (inactive)
20,O=C(Cn1c(=O)nc(-c2ccccc2)c2ccccc21)NCc1ccc(F)cc1,68% (inactive)
21,O=C(COCc1cc(-c2cccs2)on1)N1CCN(c2ccc(F)cc2)CC1,73% (inactive)
22,Cc1ccc(C)c(Cn2c(=O)n(Cc3ccc4c(c3)OCO4)c(=O)c3oc4ccccc4c32)c1,89% (inactive)
